Test results as given in PubChem BioAssay (NCI).
About 83,000 compounds went through this panel and 20% of them were active in at least one assay; those are over-represented in the sample as a whole.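 Results are percent growth after 48 hours of single-concentration exposure. 100 means growth as in untreated cells, lower positive values show inhibition; negative values down to -100 show cell death.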 Unmarked numbers belong to inactive results. Active and inactive are the calls of the source. The calls were made as follows: active = growth percent below 10; inactive = the rest.

What was measured:
Assay in all cases: NCI-60 one-dose screen, 48 h (100 = growth as untreated, 0 = no growth, -100 = all killed)
Settings in all cases: 10 µM unless noted
HCT-15 colon = test system: HCT-15 colon
HT29 colon = test system: HT29 colon
SNB-75 CNS = test system: SNB-75 CNS
SNB-19 CNS = test system: SNB-19 CNS
U251 CNS = test system: U251 CNS
PC-3 prostate = test system: PC-3 prostate
SK-MEL-5 melanoma = test system: SK-MEL-5 melanoma
LOX IMVI melanoma = test system: LOX IMVI melanoma
SK-MEL-28 melanoma = test system: SK-MEL-28 melanoma
UACC-62 melanoma = test system: UACC-62 melanoma

Compound | growth (HCT-15 colon) | growth (HT29 colon) | growth (SNB-75 CNS) | growth (SNB-19 CNS) | growth (U251 CNS) | growth (PC-3 prostate) | growth (SK-MEL-5 melanoma) | growth (LOX IMVI melanoma) | growth (SK-MEL-28 melanoma) | growth (UACC-62 melanoma) [%]
OCCNc1nc(NCCO)nc(Nc2ccc(C3=NN(c4cc(Cl)cc(Cl)c4)C(c4ccc(C(F)(F)F)cc4)C3)cc2)n1 (configuration not stated) | 17.5% | 10.5% | -1.68% (active) | 44.4% | 19.3% | 19.2% | 52.7% | -48.5% (active) | 44.8% | –
C=C1C(=O)O[C@H]2[C@H]1CC/C(COC(=O)n1ccnc1)=C\CC[C@@]1(C)O[C@@H]21 | 83.5% | 100% | 92.8% | 99% | 99.1% | 90.1% | 98.5% | 90.4% | 102% | 91.6
Cc1cccc(C)c1NCc1nnc(-c2ccco2)o1 | 103% | 93.9% | 85.5% | 101% | 96.9% | 81% | 96.3% | 93.5% | 110% | 90.1
CC(=O)c1c(OCC#N)ccc2c(C)cc(=O)oc12 | 102% | 117% | 103% | 97.2% | 94.9% | 87.2% | 104% | 100% | 93% | 96.5
CCCn1c2cc(OCc3cn(-c4ccc(Br)cc4)nn3)ccc2c2ccnc(C)c21 | 73.5% | 57.9% | -1.81% (active) | 53.8% | 33.8% | 74.5% | 76.8% | 72.7% | 80.3% | 38.8
Cc1nc2sc(C(=O)Nc3ccccc3)c(N)c2cc1C(C)O (configuration not stated) | 27.8% | 1.95% (active) | 30.9% | 24.3% | 21.7% | 21.5% | 26.5% | 47.5% | 55.8% | –
CCCCc1nc(Cl)c(C2CC(c3ccc(Cl)cc3)=NN2c2cc(Cl)cc(Cl)c2)[nH]1 (configuration not stated) | 86.5% | 85.4% | 65.6% | 93% | 90.7% | 45.6% | 69.1% | 67.2% | 99.8% | –
CCOCc1cc(C(C)(C)C)ccc1O | 104% | 94.6% | 87.4% | 98.3% | 94% | 93.7% | 99.5% | 96.5% | 106% | 94.4
C=C(C)[C@@H]1CC[C@]2(C(=O)OCCOCCOCC[P+](c3ccccc3)(c3ccccc3)c3ccccc3)CC[C@]3(C)[C@H](CC[C@@H]4[C@@]5(C)CC[C@H](OC(C)=O)C(C)(C)[C@@H]5CC[C@]43C)[C@@H]12 | -81.3% (active) | -88.5% (active) | -87.2% (active) | -93.6% (active) | -95.4% (active) | -90.2% (active) | -98.5% (active) | -93.2% (active) | -86.7% (active) | –
COCCOCCOCc1n(Cc2ccc3ccccc3n2)c2ccccc2[n+]1Cc1ccc2ccccc2n1 | 109% | 15.3% | 4.56% (active) | 22.4% | 10.8% | 13.7% | -14.6% (active) | 28.6% | 41.8% | –
O=Cc1[nH]c(Sc2ccccc2)c2ccccc12 | 70.3% | 55.4% | 42.8% | 89.1% | 67.5% | 46.4% | 74% | 80.5% | 92.9% | 62.3
CS(=O)(=O)O[C@@H]1C(=O)N(c2cc3c4ccccc4ccc3c3ccccc23)[C@H]1c1ccc(F)cn1 | 29.1% | 3.71% (active) | -0.245% (active) | 38.3% | 29.5% | 34.7% | 13.6% | 34.2% | 68.6% | –
CSc1nc(-c2cccs2)c2c(N)[nH]nc2n1 | 99.6% | 93.2% | 93.7% | 106% | 98.9% | 93.6% | 101% | 93.3% | 114% | –
C=C1C(=O)O[C@H]2[C@H]1CC/C(COC(=O)CCCCC(=O)OC/C1=C/CC[C@@]3(C)O[C@H]3[C@H]3OC(=O)C(=C)[C@@H]3CC1)=C\CC[C@@]1(C)O[C@@H]21 | 18.1% | 40.1% | 79.2% | 89.9% | 81.4% | 68.6% | 77.9% | 52.2% | 76.8% | –
C=C(C)[C@@H]1CC[C@]2(C(N)=O)CC[C@]3(C)[C@H](CC[C@@H]4[C@@]5(C)CCCNC(C)(C)[C@@H]5CC[C@]43C)[C@@H]12 | 50.2% | 16.4% | 76% | 87.3% | 58.7% | 50.3% | 67.2% | 76.9% | 85.1% | 87.4
NS(=O)(=O)c1ccc(-n2ncc(NC(=O)Nc3ccc(S(=O)(=O)Nc4nccs4)cc3)c2-c2ccccc2)cc1 | 104% | 99.9% | 65.7% | 103% | 102% | 111% | 105% | 101% | 102% | 98.4
OCCNc1nc(NCCO)nc(Nc2ccc(C3=NN(c4cc(Cl)cc(Cl)c4)C(c4ccc(Cl)cc4)C3)cc2)n1 (configuration not stated) | 5.12% (active) | -46% (active) | -6.43% (active) | 15.8% | -47.8% (active) | -12.1% (active) | 24.9% | -53.4% (active) | -55.8% (active) | 13.1
